Values joined by “and” are separate entries in the source; they are usually repeats but may differ in a detail not shown here. Equal entries are not always repeated.
Legend:
Assay in all cases: cell viability relative to vehicle control; higher = less cytotoxic
Settings in all cases: 10 µM
K562 = system: K562
Summary of the method: (§1)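 Four leukaemia lines, as CRISPR-edited mutant clones and isogenic wild-type clones, were tested against Selleck bioactive, kinase and epigenetic probe libraries after removal of identity-inconsistent compounds. Cells were exposed to a single 10 µM dose for 48 h, and CellTiter-Glo luminescence was then read. Viability was calculated relative to the on-plate vehicle control.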

MARIMO = system: MARIMO
Summary of the method: as §1

MOLM14 = system: MOLM14
Summary of the method: as §1

OCI-AML2 = system: OCI-AML2
Summary of the method: as §1

Compound	cell viability (K562; SRSF2 genotype: SRSF2 P95H/wt)	cell viability (K562; SRSF2 genotype: SRSF2 wt/wt) [%]	cell viability (MARIMO; SRSF2 genotype: SRSF2 P95H/wt) [%]	cell viability (MARIMO; SRSF2 genotype: SRSF2 wt/wt) [%]	cell viability (MOLM14; SRSF2 genotype: SRSF2 P95H/wt) [%]	cell viability (MOLM14; SRSF2 genotype: SRSF2 wt/wt) [%]	cell viability (OCI-AML2; SRSF2 genotype: P95H/wt) [%]	cell viability (OCI-AML2; SRSF2 genotype: wt/wt) [%]
Oc1ncnc2[nH]ncc12 [Allopurinol (Zyloprim)]	99% and 99.5%	104	97.1	98.3	99.3	96	101	104
O=C(O)C(S)=Cc1c[nH]c2ccc(F)cc12	95.6% and 105%	97	109	109	85.2	98.3	106	103
Cc1cnc(-c2cc(N3CCN(C(=O)CCS(C)(=O)=O)CC3)ncc2Cl)c(C)c1	98.7% and 98.8%	96.3	101	110	100	104	96.2	105
CNC(=O)c1ccc(N2C(=S)N(c3cnc(C#N)c(C(F)(F)F)c3)C(=O)C23CCC3)cc1F	98.6% and 98.8%	103	104	110	98.4	109	96.2	88.1
NC(=O)N1CCC(CC(=O)N2CCC([C@H]3c4ncc(Br)cc4CCc4cc(Cl)cc(Br)c43)CC2)CC1	49.1% and 62.3%	52.4	44.8	45.7	37.4	35.7	38	32
Cc1cnc(Nc2ccc(OCCN3CCCC3)cc2)nc1Nc1cccc(S(=O)(=O)NC(C)(C)C)c1	1.46% and 2.3%	2.29	6.76	10.9	0.67	0.58	0.71	1.39
Cc1cnc(C(=O)N[C@H]2CCCCC/C=C\[C@@H]3C[C@@]3(C(=O)NS(=O)(=O)C3CC3)NC(=O)[C@@H]3C[C@@H](Oc4nc5ccccc5c5ccccc45)CN3C2=O)cn1 [Paritaprevir(ABT-450)]	98.7% and 91.6%	91.4	106	119	97.8	100	115	114
NCC(=O)Nc1ccc(-n2nc(C(F)(F)F)cc2-c2ccc3c(ccc4ccccc43)c2)cc1	0.38% and 0.39%	0.29	0.31	0.5	0.18	0.22	0.19	0.23
COCCNc1cc(NC(=O)N2CCCc3cc(CN4CCN(C)CC4=O)c(C=O)nc32)ncc1C#N	94% and 103%	89.4	96.9	106	100	98.2	112	109
C=C1/C(=C\C=C2/CCC[C@]3(C)[C@@H]([C@H](C)/C=C/[C@@H](O)C4CC4)CC[C@@H]23)C[C@@H](O)C[C@@H]1O [Calcipotriene]	75.3% and 84.2%	79.8	65	65.3	66.8	63.6	79.2	96.1
COc1cc2c(Oc3ccc4[nH]c(C)cc4c3F)ncnc2cc1OCCCN1CCCC1 [Cediranib (AZD2171)]	4.41% and 2.97%	11.7	55.1	48.3	2.27	1.47	9.24	21.7
Cc1cc2c3c([n+](C)c4ccc(F)cc4c3c1)-c1cc(F)ccc1N2C [RHPS 4 methosulfate]	48.6% and 58.2%	61.4	52.5	50.6	5.12	27.5	0.13	8.9
COc1ccc(/C=C/c2cc(OC)cc(=O)o2)cc1 [Yangonin]	108% and 102%	104	97.7	99.3	115	114	94.1	98.2
O=C(c1ccccc1)c1ccc2nc(NC(=O)c3csc(C4CCN(c5ncnc6ccsc56)CC4)n3)[nH]c2c1	45.4% and 37.5%	39.3	41.3	37.5	34.2	26.5	26.2	25
Cc1ccc(-c2nn(C(C)(C)C)c3ncnc(N)c23)cc1	64.5% and 82.4%	63.5	99.2	102	58.6	85.9	82	78.6
COCCCOc1cc(C[C@@H](C[C@H](N)[C@@H](O)C[C@H](C(=O)NCC(C)(C)C(N)=O)C(C)C)C(C)C)ccc1OC [Aliskiren Hemifumarate]	104% and 99.9%	95.5	92.3	101	91.8	98.7	92.5	106
C[C@]12C=CC(=O)N[C@@H]1CC[C@@H]1[C@@H]2CC[C@]2(C)[C@@H](C(=O)Nc3cc(C(F)(F)F)ccc3C(F)(F)F)CC[C@@H]12 [Dutasteride]	94.4% and 96.6%	95	102	94.1	96	98.3	101	94.7
C=C1CC2(O)OC3(CC2C(C)C)C(C)CCC13 (configuration not stated) [Curcumol]	106% and 101%	102	112	107	97.8	108	99.9	102
CN1CCN(c2ccc3nc(-c4c(N)c5c(F)cccc5[nH]c4=O)[nH]c3c2)CC1 [Dovitinib (TKI-258, CHIR-258)]	59.5% and 69.8%	57.1	22.1	32.9	2.27	0.38	3.02	6.09

Reference: the supplement of paper PMC10981050
